The campaign covered roughly 340,000 compounds. About 2,500 (0.74%) were called active. The sample holds actives, similar compounds and a random draw of the others, so the mix is not that of the screen. Unmarked numbers belong to inactive results.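 Rule for the calls: active = inhibition above about 55% (limit read from the data); inactive = the rest.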

This test can be described thus: blockers of Gli reporter signaling – luciferase luminescence, Sufu-KO-LIGHT cells, uHTS, primary screen (AID 588413).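 Note: 0% = DMSO-treated cells and 100% = wells with medium but no cells.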 The conditions noted are these: Sufu-KO-LIGHT fibroblasts, at 5 µM, active compounds read high.
Turning to `CCN(CC(=O)Nc1cc(Cl)ccc1C)C(=O)CSCc1ccccc1`, the inhibition was -4.34%.

Consider `O=C(N=C1SC2CS(=O)(=O)CC2N1c1cc(Cl)ccc1Cl)C1CC1` (centres undefined), for which the inhibition is 6.54%.

In the case of `Cc1cnc(NC(=O)c2ccccn2)s1`, the inhibition was -50.9%.

For `O=S(=O)(Nc1cc(S(=O)(=O)N2CCOCC2)ccc1N1CCCC1)c1cccs1`, the inhibition is 5.7%.

As for `Cc1cc(N2C(=O)C(=O)/C(=C(/O)c3ccccc3)C2c2cccc(Br)c2)no1` (centres undefined), the inhibition is 7.53%.

For `CCN1CCC2(CCN(Cc3cn[nH]c3-c3ccc(OC)c(F)c3)C2)C1` (centres undefined), the inhibition was 7.07%.

On to `COC(=O)c1c(C)[nH]c(C(=O)NCCc2ccc(S(N)(=O)=O)cc2)c1C`, for which the inhibition was -12.2%.

As for `CCC(=O)N1CCc2cc(Br)c(S(=O)(=O)NCCN3CCCCC3CC)cc21` (centres undefined), the inhibition is -20.7%.

With `O=C1NNC(c2ccccc2)=N/C1=C\c1ccc(Cl)cc1`, the inhibition was 5.34%.

Take `Cc1ccc(C(=O)C(=S)N2CCOCC2)cc1`: the inhibition is -12.9%.

As for `COc1ccccc1N1CCN(C(=O)c2cc(=O)c3cc(C)ccc3o2)CC1`, the inhibition is 7.53%.

Consider `O=S(=O)(Cc1ccc(Cl)cc1Cl)c1ccc(Cl)cc1`, for which the inhibition is -10.2%.

For the compound `COC(=O)c1cccc(NC(=O)c2cccc(N3C(=O)CCC3=O)c2)c1`, the inhibition was 8.09%.

On to `CC(C)CC(=O)NC(=S)NNC(=O)c1cccc([N+](=O)[O-])c1`, for which the inhibition was -4.7%.

On to `Cn1c(CCN2CCCC2)nc2cc(NS(=O)(=O)c3ccccc3)ccc21`, for which the inhibition was 12.8%.

As to `CN(C)S(=O)(=O)c1ccc(Cl)c(NC(=O)COC(=O)CC(NC(N)=O)c2ccc(Cl)cc2)c1` (centres undefined), the inhibition was -2.2%.

In the case of `C[C@@H]1CN([C@@H](C)CO)C(=O)c2cc(NC(=O)C3CC3)ccc2O[C@H]1CN(C)C`, the inhibition is -16%.

As for `Cc1onc(C(=O)NCc2ccc(F)cc2)c1[N+](=O)[O-]`, the inhibition is 3.05%.

With `CCCOc1ccc(Cc2c(Cl)nc(SC)nc2NC)cc1`, the inhibition was 57.3% (active).

As for `CSc1nsc(SC)c1NC(=O)OC1CCCCC1`, the inhibition was 3.57%.

For `CC(C)(C)c1ccc(Oc2ccc(N)cc2)cc1`, the inhibition was 76.2% (active).

For `O=C(O)c1ccc(N/N=C/c2ccc3ncccc3c2)cc1`, the inhibition was 67% (active).

On to `CCCOc1ccc(Cc2c(O)nc(SC)[nH]c2=O)cc1C`, for which the inhibition was -2.99%.

As to `COc1ccc(-c2cn3ccc(C)cc3n2)cc1`, the inhibition is -72%.

Take `CCN(CC(=O)Nc1c(F)cccc1F)C(=O)c1ccc(Sc2nncn2C)c([N+](=O)[O-])c1`: the inhibition is 31.3%.

Regarding `O=C(CNS(=O)(=O)c1ccc(Br)s1)N1CCN(C(=O)c2ccco2)CC1`, the inhibition is -4.48%.

`COc1cc(C(F)(F)F)nc2c(Br)c(C(C)(C)C)nn12`: the inhibition is 4.44%.

As for `CC(C)=CCCC1(C)C=Cc2c(ccc3c2[nH]c2cc(O)c(C)cc23)O1` (centres undefined), the inhibition is -3.46%.

Consider `COc1ccc(C(=O)OCC(=O)NCC2CCCO2)cc1[N+](=O)[O-]` (centres undefined), for which the inhibition is -0.12%.

Consider `NC(=O)CC(NC(=O)Cc1ccc(Br)cc1)c1ccc(NC2CC3CCC2C3)c([N+](=O)[O-])c1` (centres undefined), for which the inhibition was 19%.

`CC(C)c1ccc(Cc2nnc(NCCCO)[nH]c2=O)cc1`: the inhibition was -3.48%.

For `C[C@@H]1NS(=O)(=O)c2cc(Cl)ccc2O[C@@H]1c1ccccc1`, the inhibition is -5.11%.

Take `O=C(O)C1CC(=O)N(Cc2cccnc2)C1` (centres undefined): the inhibition is -11.1%.

In the case of `c1c2c(cc3sc(N4CCCCC4)nc13)OCCO2`, the inhibition was 66.6% (active).

As to `Cc1cccc(C)c1NC(=S)N1CCCCCC1`, the inhibition is 3.64%.

As for `C=CCn1cc(C(=O)NCc2ccc(Cl)cc2)c(=O)c2cc(S(=O)(=O)N(CC)CC)ccc21`, the inhibition is 9.9%.

Regarding `CCn1c(/C=C/c2ccc([N+](=O)[O-])o2)nc2ccccc2c1=O`, the inhibition is 80% (active).

`Cc1ccc(OS(=O)(=O)c2ccc(-c3csc(C)n3)s2)c(C)c1`: the inhibition was -1.77%.

For `Cc1ccc(N2C(=O)C3C4C=CC(CC4)C3C2=O)cc1Cl` (centres undefined), the inhibition is 6.68%.

With `C=CCn1c(Oc2ccc(C(=O)OC)cc2)nc2c1c(=O)n(C)c(=O)n2C`, the inhibition is 1.23%.

Take `COc1ccc(CCNC(=O)C(=O)NCC2CCCN2S(=O)(=O)c2cccs2)cc1OC` (centres undefined): the inhibition was 6.8%.

As to `Cc1c(C(=O)NCC(c2ccco2)N2CCCC2)oc2ccc(Cl)cc12` (centres undefined), the inhibition was 16.9%.

On to `Cc1ccc2nc(SCC(=O)NC3CCCC3)[nH]c2c1`, for which the inhibition is 19.8%.

Turning to `COc1ccccc1CCNC(=O)C(=O)NCCC1CCCCN1S(=O)(=O)c1cccs1` (centres undefined), the inhibition is 55.6% (active).

In the case of `Cc1ccc2cc(/C=N/Nc3ccc(C(=O)O)cc3)c(Cl)nc2c1`, the inhibition is -101%.

As to `c1ccc2c(c1)CSc1sccc1C2=C1CCNCC1`, the inhibition was 28.4%.

For the compound `Cc1ccc2c(=O)cc(C(=O)NCCc3ccc(S(N)(=O)=O)cc3)oc2c1C`, the inhibition is -18.4%.

For the compound `O=C1/C(=C\c2cccnc2)CN(Cc2ccccc2)C/C1=C\c1cccnc1`, the inhibition was 99.3% (active).

Turning to `Cc1ccc(C)c(OCC(=O)NNC(=O)C2CCC2)c1`, the inhibition was 3%.

For the compound `CCOC(=O)c1c(C)[nH]c2c1-c1ccccc1C(=O)C2=O`, the inhibition was 95.8% (active).

`O=C(Nc1ccccc1C(=O)Nc1ccncc1)c1ccc([N+](=O)[O-])cc1`: the inhibition is -25.8%.

Consider `NC(=O)NC(CC(=O)NNC(=O)c1ccccn1)c1ccc(Cl)cc1` (centres undefined), for which the inhibition is 5.55%.

On to `C=CCNC(=S)/N=c1/ccccn1Cc1ccccc1`, for which the inhibition was 67.3% (active).

As for `O=C(Nc1ccc(S(=O)(=O)Nc2nccs2)cc1)c1cc(-c2ccncc2)nc2ccccc12`, the inhibition is 0.2%.

In the case of `O=c1ccc2c(-c3ccccc3S(=O)(=O)O)c3ccc(O)c(O)c3oc-2c1O`, the inhibition was 9.16%.

On to `O=C(COc1cccnc1[N+](=O)[O-])Nc1ccc(Cl)cc1F`, for which the inhibition was -19.8%.

On to `COc1cccc2cc(C(=O)N(C)C)c(=O)oc12`, for which the inhibition is -0.51%.

As for `O=C(NCCCNC(=O)NC1CCCCC1)NC1CCCCC1`, the inhibition was 0.18%.

Take `CC[n+]1cc(C)ccc1/C=C/c1ccc(N(C)C)cc1`: the inhibition is 81.8% (active).

With `O=C1C=C(c2cc(C(F)(F)F)cc(C(F)(F)F)c2)C[C@@H](c2ccc3c(c2)OCO3)C1`, the inhibition is 6.64%.

In the case of `O=C(CN1C(=O)c2ccccc2S1(=O)=O)N1CCc2ccccc21`, the inhibition is 64.8% (active).

Turning to `CN1C(=O)CC(c2ccccc2)C1=O` (centres undefined), the inhibition is 1.09%.

Regarding `Fc1ccc(CNc2nc3ccccc3n3nnnc23)cc1`, the inhibition was -6.79%.

Turning to `Cc1noc(NS(=O)(=O)c2ccc(N3CC(O)=C(c4ccccc4)C3=N)cc2)c1C`, the inhibition was -2.28%.

In the case of `COc1ccc(C(=O)NC2CC(C)(C)Cc3c2cnn3-c2ccccc2C)o1` (centres undefined), the inhibition was 3.2%.

In the case of `CCS(=O)(=O)Nc1ccc(C2=NN(S(=O)(=O)c3ccc(F)cc3)C(c3ccco3)C2)cc1` (centres undefined), the inhibition was 1.29%.

As to `COc1ccc(C2C(C#N)=C(/N=C/N3CCOCC3)OC3=C2C(=O)CC(C)(C)C3)cc1OC` (centres undefined), the inhibition was 1.58%.

For the compound `CC(C)Nc1nnc(SCC(=O)/C=C2\N(C)c3ccccc3C2(C)C)s1`, the inhibition is 2.92%.

For the compound `CCOc1cccc(NC(=O)Cn2nc(-c3ccc4c(c3)OCCO4)ccc2=O)c1`, the inhibition was -1.4%.

`CCCC1=Nc2cc(C(=O)NCCN3CCCC3)ccc2Sc2ccccc21`: the inhibition is 18.7%.

`CC(C)OCC(O)CN1CCN(C(c2ccccc2)c2ccccc2)CC1` (centres undefined): the inhibition is 76.8% (active).

`COc1ccc(Cn2c(-c3ccc(Cl)cc3)c[n+]3ccccc23)cc1`: the inhibition is 66.8% (active).

On to `O=C(CSc1cccc2cccnc12)N/N=C/c1cccnc1`, for which the inhibition was 71% (active).

Regarding `COc1ccc(OC)c(NC(=O)c2sc3nc(C)cc(C)c3c2N)c1`, the inhibition was -3.47%.

As for `CCC1CCCCN1CCCNC(=O)Cn1nc(-c2ccccc2)ccc1=O` (centres undefined), the inhibition was 57% (active).

For `COc1ccccc1-c1nnc(NC(=O)c2cccc(N3C(=O)CCC3=O)c2)o1`, the inhibition was -6.14%.

Consider `CCC(=C/c1sc2ccc3ccccc3c2[n+]1C)/C=C1\Sc2ccc3ccccc3c2N1C`, for which the inhibition was 64.2% (active).

Regarding `CC1(C)Cc2c(cnn2-c2cccc(F)c2)C(NC(=O)c2cc[n+]([O-])cc2)C1` (centres undefined), the inhibition is -1.99%.

Take `COc1cc(Cl)c(C)cc1NC(=O)CSc1nnc(CN2CCCC2)o1`: the inhibition was 1.49%.

Regarding `CCOC(=O)c1c(C)nn(-c2ncccc2NC(=O)CCC(=O)O)c1C`, the inhibition is 1.77%.

With `CC(=O)c1ccc(NC(=O)Cn2c(=O)oc3ccccc32)cc1`, the inhibition is 11.6%.

Regarding `COc1ccccc1C(=O)Nc1ccnn1C1CCN(Cc2cnn(C)c2)CC1`, the inhibition was 8.85%.

As for `C/C(=N/Nc1nc(-c2ccccc2)c(CC(=O)O)s1)c1ccccc1`, the inhibition is -23%.

Consider `CC(=O)N1CCCc2cc(S(=O)(=O)N3CCCC(C(=O)N4CCN(c5cccc(Cl)c5)CC4)C3)ccc21` (centres undefined), for which the inhibition was 64.5% (active).

On to `CC1(C)CC2CC(C)(CN2c2ncnc3ccc(Br)cc23)C1` (centres undefined), for which the inhibition is 62.2% (active).

As for `CCOC(=O)c1ccc(NC(=O)Cc2cccs2)cc1`, the inhibition was -48%.

Consider `CC(C)Oc1ccc(CN2CCC(n3nccc3NC(=O)c3cccnc3)CC2)cc1`, for which the inhibition was 61.3% (active).

Regarding `COc1ccc(C(=O)Nc2ccnn2C2CCN(Cc3ccncc3)CC2)cc1`, the inhibition is -4.23%.

Regarding `Cc1ccccc1NC(=O)Cn1cc(C(=O)C2CC2)c2ccccc21`, the inhibition was -3.91%.

Turning to `Cc1ccc(SC(=O)COc2ccc(C)c(C)c2)cc1`, the inhibition is -16.4%.

Regarding `CCn1c(NCCc2ccc(OC)c(OC)c2)nc2c1c(=O)n(C)c(=O)n2C`, the inhibition was 11.3%.

In the case of `CCC1=[N+]([O-])C(C)(/C(C)=N\O)N(O)C1(C)C` (centres undefined), the inhibition was 17.9%.

Regarding `CC1CCN(Cc2nc3c(c(=O)n(C)c(=O)n3C)n2CCc2ccccc2)CC1`, the inhibition is 0.83%.

Take `O=C(NCCS(=O)(=O)NCc1ccc(Cl)cc1)c1ccccc1`: the inhibition was -12.9%.

In general, inhibition refers to the relative decrease from the control value, in per cent.

Source of the values: PubChem BioAssay AID588413 (Sanford-Burnham Center for Chemical Genomics, 2011).
